The nature of experiment [1]: qHTS Screen of the MIPE 4.0 Collection Against Ewings Sarcoma (TC71) (AID 1259253). Also: nearly all actives have a fitted effect of over 40% in size. Also: potency is read from the fitted curve at half-maximal effect. The gist of the method:
(§1)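 Dose series incubated 48 h with cells in RPMI plus 5% FBS, glutamine and penicillin/streptomycin; cell viability then quantified via CellTiter-Glo.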
On the technique in general: qHTS replaces the single test concentration by a dilution series.

A short description of experiment [2]: qHTS Screen of the MIPE 4.0 Collection Against Ewings Sarcoma (EW8) (AID 1259255). Also: nearly all actives have a fitted effect of over 35% in size. Also: potency is read from the fitted curve at half-maximal effect. A digest of the protocol:
as §1

The nature of experiment [3]: qHTS Screen of the MIPE 4.0 Collection Against Ewings Sarcoma (TC32) (AID 1259256). Also: nearly all actives have a fitted effect of over 45% in size. Also: potency is read from the fitted curve at half-maximal effect. The gist of the method: as §1
Experiment [4] can be described thus: Identifying Small Molecule Inhibitors of Pancreatic Cancer Stem Cells (SN12C, Adherent) (AID 1259358).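 Also: cell survival measured after 48 h of compound exposure.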 A digest of the protocol: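 Endpoint: ATP-based luminescence, 48 h drug exposure. Bortezomib at 9.2 uM final as full-kill control; DMSO vehicle as negative control; activity normalized between vehicle and cell-free wells.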

Records with an inconclusive call do not appear. Activity calls are given as the source filed them. Calls follow the shape of the dose curve; as a rule, active = well fitted curve in the direction sought with a large enough effect; inconclusive = small, poorly fitted or top-dose-only effect, or another doubt; inactive = no such curve, though single readings can be large; an effect the other way counts as inactive or inconclusive.

As for `Cc1ccc2c(c1)C(=O)[C@]1(O)CCN(c3ccccc3)C1=N2`, the Potency in experiment [1] and in experiment [2] was 18.7 µM (active) each time. Moreover, the Potency result in experiment [3] was “inactive”.

For the compound `CC(C)C[C@H](NC(=O)c1cc2ccccc2s1)C(=O)N1CCN(C(=O)[C@H](CO)NS(=O)(=O)c2ccc(Cl)cc2Cl)CC1`, the Potency in experiment [1] was 23.5 µM (active); in experiment [2], 20.9 µM (active); in experiment [3] it was 23.5 µM (active).

On to `CC(=O)OCC(=O)[C@@]12OC(C)(C)O[C@H]1C[C@H]1[C@@H]3C[C@H](F)C4=CC(=O)C=C[C@]4(C)[C@@]3(F)[C@@H](O)C[C@@]12C`, for which the Potency result in experiment [1], in experiment [2] and in experiment [3] was “inactive” in each case.

Consider `CN(C)CC[C@H](CSc1ccccc1)Nc1ccc(S(=O)(=O)NC(=O)c2ccc(N3CCN(Cc4ccccc4-c4ccc(Cl)cc4)CC3)cc2)cc1[N+](=O)[O-]`, for which the Potency was 16.6 µM (active) in experiment [1], 16.6 µM (active) in experiment [2] and 4.18 µM (active) in experiment [3].

On to `CN1c2ccccc2C(=O)N2CCc3c([nH]c4ccccc34)C21` (stereo not drawn), for which the Potency in experiment [1] is 23.5 µM (active); in experiment [3], 14.8 µM (active). Also, the Potency entry in experiment [2] is “inactive”.

For the compound `Cc1cnc(Nc2cccc(CN3CCOCC3)c2)nc1Nc1cccc(S(=O)(=O)NC(C)(C)C)c1`, the Potency in experiment [1] was 2.35 µM (active); in experiment [2], 2.64 µM (active); in experiment [3], 1.87 µM (active).

For `C=C1[C@H](n2cnc3c(=O)[nH]c(N)nc32)C[C@H](O)[C@H]1CO`, the Potency in experiment [1] was 14.8 µM (active); in experiment [2], 13.2 µM (active). For the same compound, the Potency result in experiment [3] is “inactive”.

As for `CC(C)CNc1ccnc(NCc2csc(-c3ccccc3)n2)n1`, the Potency is 9.35 µM (active) in experiment [1], 18.7 µM (active) in experiment [2] and 14.8 µM (active) in experiment [3].

`O=C(O)Cc1cccc(OCCCN(Cc2cccc(C(F)(F)F)c2Cl)CC(c2ccccc2)c2ccccc2)c1`: the Potency in experiment [1], in experiment [2] and in experiment [3] was 20.9 µM (active) throughout. For the same compound, in experiment [4], the Potency entry is “inactive”.

Values taken from PubChem BioAssay (NCATS).
